Inconclusive results are not listed. The source made the active and inactive calls. The calls were made as follows: active = hit-call score of the fitted dose curve at least 0.9, where 1 is the maximum; inconclusive = response in the unintended direction; inactive = score below 0.9.

Sequence of Estrogen receptor (Homo sapiens) (P03372 whole entry, looked up, the tested form may be a part): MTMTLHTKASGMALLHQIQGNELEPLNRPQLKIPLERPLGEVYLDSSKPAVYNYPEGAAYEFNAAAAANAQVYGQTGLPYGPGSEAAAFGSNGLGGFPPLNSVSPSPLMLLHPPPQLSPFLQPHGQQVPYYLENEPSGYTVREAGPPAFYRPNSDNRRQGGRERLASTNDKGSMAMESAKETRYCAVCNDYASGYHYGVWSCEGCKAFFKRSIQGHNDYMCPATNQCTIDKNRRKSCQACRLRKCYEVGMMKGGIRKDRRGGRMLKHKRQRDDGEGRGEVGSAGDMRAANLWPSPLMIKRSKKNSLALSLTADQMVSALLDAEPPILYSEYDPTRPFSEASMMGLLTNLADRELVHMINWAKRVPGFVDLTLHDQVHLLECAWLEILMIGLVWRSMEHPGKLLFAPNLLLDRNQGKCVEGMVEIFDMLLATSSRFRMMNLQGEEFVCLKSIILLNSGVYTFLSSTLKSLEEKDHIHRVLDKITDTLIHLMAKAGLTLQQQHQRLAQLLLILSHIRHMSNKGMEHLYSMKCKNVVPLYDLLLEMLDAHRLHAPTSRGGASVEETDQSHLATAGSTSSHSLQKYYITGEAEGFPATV

This test concerns the target Estrogen receptor (Homo sapiens) (UniProt P03372). The test is described as follows: OT_ER_ERaERa_0480: Odyssey Thera (OT) 8-hour HEK293T Protein-Complementation Assay for Estrogen Receptor-alpha/-alpha Homodimer (AID 2283351).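 Also: rise in fluorescence from reassembled reporter fragments on ERα LBD homodimer in nucleus or whole cell.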 As for the experimental part:
OT_ER_ERaERa_0480 is a cell-based assay that uses HEK293T, a human kidney cell line, with measurements taken at 8 hours after chemical dosing in a 384-well plate.OT_ER_ERaERa_0480 is one of one assay component(s) measured or calculated from the OT_ER_ERaERa_0480 assay. It is designed to make measurements of protein fragment complementation, a form of binding reporter, as detected with fluorescence intensity signals by Protein-fragment Complementation technology.Data from the assay component OT_ER_ERaERa_0480 was analyzed into 1 assay endpoint. This assay endpoint, OT_ER_ERaERa_0480, was analyzed in the positive analysis fitting direction relative to DMSO as the negative control and baseline of activity. Using a type of binding reporter, measures of receptor for gain-of-signal activity can be used to understand the binding at the pathway-level as they relate to the gene ESR1. Furthermore, this assay endpoint can be referred to as a primary readout, because the performed assay has only produced 1 assay endpoint. To generalize the intended target to other relatable targets, this assay endpoint is annotated to the nuclear receptor intended target family, where the subfamily is steroidal.
Protein-fragment complementation assay, or PCA, is a method for the identification and quantification of protein-protein interactions. In the PCA, the proteins of interest ("bait" and "prey") are each covalently linked to fragments of a third protein (e.g. DHFR, which acts as a "reporter"). Interaction between the bait and the prey proteins brings the fragments of the reporter protein in close proximity to allow them to form a functional reporter protein whose activity can be measured. The OT ER alpha / ER alpha assay is a homodimer PCA of the ligand binding domain (amino acids 310-547) of human ER alpha stably expressed in HEK293T cells. […] Fluorescent signal in the basal state of the assay is very low and is primarily punctuate and cytoplasmic. Modulation of this assay is quantified as an increase in mean fluorescence intensity in the nucleus (for agonists) or in the nucleus and cytoplasm (antagonists) relative to vehicle controls, and can be quantified on a high content imaging device or a laser scanning cytometer. The latter instrument is favored for this assay because of the rapid mode of data acquisition, the ability to acquire data from the entire cell population in a well (as opposed to a fraction of the well on the high content devices) and the larger dynamic range typically achieved with this instrument. To assess sensitivity of the ER alpha/ER alpha LBD assay to ligand, cells were treated with the ER agonist 17 beta-estradiol (E2) in 10-point concentration- response format for 8 hours and monitored response on a laser scanning plate cytometer (Acumen eX3; TTP Lab Tech).
For the compound `CC(C)c1ccc2c(C(C)C)cc(C(C)C)c(S(=O)(=O)O)c2c1`, the call was inactive. As for `CCO[Si](C)(OCC)OCC`, the compound was called inactive. For the compound `O=C(C=Cc1ccccc1)OCc1ccccc1`, the outcome was inactive.

Regarding `C1CN(SSN2CCOCC2)CCO1`, the outcome was inactive. With `c1c[nH]cn1`, the compound was classed as inactive. On the same count and under the same terms, next, `CC(=O)[C@H]1[C@H](C#N)C[C@H]2[C@@H]3CC=C4C[C@@H](O)CC[C@]4(C)[C@H]3CC[C@@]21C`: “inactive”; `CCCCCCC1(C)CCC(=O)O1` (stereo not given): “inactive”; `CC(C)(C)c1ccc(OC(=O)c2ccccc2O)cc1`: “inactive”.

Take `CC(CC=O)CCCC(C)(C)O` (stereo not given): the call was inactive. On the same count and under the same terms, next, `Cc1ccc(N/N=c2\c(=O)cc/c(=N/Nc3ccc(S(=O)(=O)O)cc3)c2=O)c(C)c1`: “inactive”; `CC(C)(C)c1ccc(-c2ccc(C(C)(C)C)cc2)cc1`: “inactive”; `CCOC(=O)Cc1cccc2ccccc12`: “inactive”. The same measure, in the same setting: next, `O=S(=O)(O)c1ccccc1C=Cc1ccc(-c2ccc(C=Cc3ccccc3S(=O)(=O)O)cc2)cc1`: “inactive”; `C=CC(=O)NC(C)(C)CS(=O)(=O)O`: “inactive”.

Consider `O=C1CCCC1`, for which the result was inactive.

Turning to `CCCCCCCCCCCCCOP(=O)(O)O`, the compound was classed as inactive. In the case of `CCCCC/C=C\CCC=O`, the compound was classed as inactive. With `CCCc1ccc(OC)cc1`, the call was inactive. Turning to `Cc1cc(C)c(C(=O)O)c(C)c1`, the compound was classed as inactive. As to `CCCCCCCC[N+](C)(CCCCCCCC)CCCCCCCC`, the outcome was inactive.

Consider `O=C(c1ccccc1)C1CCC1`, for which the call was inactive. Turning to `O=C(C(Cl)Cl)N1CCOC12CCCCC2`, the compound was classed as inactive. Still for that read-out and setting: next, `NC(CO)(CO)CO`: “inactive”. As to `CCCCCCCOC(=O)CCC`, the outcome was inactive. `NC(=O)c1ccccc1O`: the result was inactive. As for `CO[Si](OC)(OC)c1ccccc1`, the outcome was inactive. `OC1CCCC1`: the compound was classed as inactive. Regarding `CC(=O)OC(C)C`, the compound was classed as inactive.

Turning to `CNC(=S)NN`, the outcome was inactive. Still for that read-out and setting: next, `CCCCCCCC/C=C\CCCCCCCC(=O)OCCO`: “inactive”. Same read-out and setting: next, `CC1=CC[C@H]2C[C@@H]1C2(C)C`: “inactive”. With `Cc1cc(C)c(C)cc1C`, the result was inactive. As for `CC=C1CC2C=CC1C2` (stereo not given), the result was inactive. Take `CCCCCCCCCCOS(=O)(=O)O`: the compound was called inactive. On the same count and under the same terms, next, `O=C(O)CCCC[C@@H]1SC[C@@H]2NC(=O)N[C@@H]21`: “inactive”; `Cc1ccc(C(C)(C)C)cc1`: “inactive”.

On to `C1=Cc2ccccc2C1`, for which the call was inactive. On to `CC(C)(C)c1ccc(N)cc1`, for which the result was inactive. Broadly, the AC50 is the concentration giving half of the maximal activity seen. Consider `Cc1ccc(C(C)c2ccc(C)c(C)c2)cc1C`, for which the AC50 is 70.3 µM (active). For `NC(=O)N=NC(N)=O`, the compound was called inactive.

For the origin of these results see PubChem BioAssay (EPA / NIEHS).
